Hits are enriched below; roughly 4.6% of the tested compounds scored in any of these assays.
VACV mCherry inh – inhibitors of vaccinia virus infection (mCherry reporter signal); 310,000 tested, 0.63% active; Vaccinia virus mCherry reporter infection, fluorescence; Potency, µM (highest dose often 36.5 µM), inactives show at the highest dose activity change, negative = inhibition, most hits filed as inhibitors; calls by dose curve; tested in A549 cells; also: nearly all actives have a fitted effect of over 35% in size
LASV entry inh – Lassa virus entry inhibition; 300,000 tested, 1.2% active; Potency, µM (titrated, usually from 37.9 µM), for the others: at the top dose activity change, negative = inhibition, hits mostly inhibitors; Lassa virus pseudotype entry inhibition, cell reporter; calls by dose curve; tested in HEK293 cells; also: nearly all actives have a fitted effect of over 50% in size
Marburg entry inh – blocks Marburg virus binding to or entry into cells | Marburg virus pseudotyped entry inhibition, cell reporter | Potency, µM (doses to about 37.8 µM), inactives show at the highest dose activity change, negative = inhibition, most hits filed as inhibitors | 300,000 tested, 1.8% active; calls by dose curve; tested in HEK293 cells
VACV Venus inh – inhibitors of vaccinia virus (Venus reporter); Vaccinia virus Venus reporter expression, fluorescence; AID 720580; Potency, µM (highest dose often 36.5 µM), for the others: at the top dose activity change, negative = inhibition, usual class: inhibitors; 330,000 tested, 0.46% active; calls by dose curve; tested in A549 cells; also: nearly all actives have a fitted effect of over 30% in size
HCV inh – blocks hepatitis C virus. Huh7.5.1 HCVcc-Cre infection, luciferase reporter, 44 h. Potency, µM (series often up to 41.8 µM), for the others: at the highest dose activity change, negative = inhibition, actives largely listed as inhibitors. 340,000 tested, 3.4% active. AID 651820; active = well fitted inhibition curve with a large enough effect; inconclusive = small, poorly fitted or top-dose-only effect, or another doubt; inactive = no such curve, though single readings can be large or run the other way
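Cells seeded at 1,000/well and cultured 4 h, then compounds added followed by HCVcc-Cre virus (~0.5 moi). After 44 h further culture, luciferase substrate was added, plates held 15 min at room temperature, and luminescence read for 15 sec.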
The depositor's hits bear a star; [ ] = remark or other dose. % is scaled to controls: 0 for no effect and ±100 for the full control effect; potency is read from the fitted curve at half-maximal effect.

What do the screens show for `O=C(Nc1ccc(F)c(F)c1)C1CCCN1S(=O)(=O)c1cccc2nsnc12` (centres undefined)?
VACV mCherry inh: -10%; LASV entry inh: 4%[46.1 µM]; Marburg entry inh: 2%[46.1 µM]; VACV Venus inh: -3%

What do the screens show for `C=CCN1C(=O)CSc2ccc(C(=O)NCCC3=CCCCC3)cc21`?
LASV entry inh: 7.3µM*; Marburg entry inh: inconclusive; HCV inh: inconclusive

Results for Cc1cc(N2CCOCC2)nc(NCc2ccccc2)n1 ?
VACV mCherry inh: -27%; LASV entry inh: -26%; Marburg entry inh: inconclusive; VACV Venus inh: inconclusive; HCV inh: 13µM*

Results for O=C(COc1ccc(CO)cc1Cl)Nc1ccc(F)cc1 ?
LASV entry inh: inconclusive; Marburg entry inh: 6.5µM*; HCV inh: -4%

How did Cc1cccc(C(=O)Nc2nnc(SCc3cc(=O)n4cccc(C)c4n3)s2)c1 do in these assays?
VACV mCherry inh: inactive; LASV entry inh: 17%[46.1 µM]; VACV Venus inh: -8%

What do the screens show for `CC1=NN(c2nc(-c3ccc(C)cc3)cs2)C(=O)C1N=Nc1ccccc1O` (centres undefined)?
VACV mCherry inh: 1%; LASV entry inh: inconclusive; Marburg entry inh: inconclusive; VACV Venus inh: 438%; HCV inh: 10µM*

How did CC(C)CNC(=O)C(=O)Nc1ccc2c(c1)N(S(=O)(=O)c1cccs1)CCC2 do in these assays?
VACV mCherry inh: -15%; LASV entry inh: inconclusive; Marburg entry inh: 3.2µM*; VACV Venus inh: -28%; HCV inh: inconclusive

What do the screens show for `O=[N+]([O-])c1ccc(NN=Cc2ccc(O)cc2O)nc1`?
VACV mCherry inh: 1.4µM*; LASV entry inh: inconclusive; Marburg entry inh: inconclusive; VACV Venus inh: inconclusive; HCV inh: inconclusive

What do the screens show for `Cc1ccc(C)c(OCc2ccc(C(=O)NN)o2)c1`?
HCV inh: 4%

Results for Cc1nnc(NC(=O)c2ccc(S(=O)(=O)N3CCc4ccccc4C3)cc2)o1 ?
HCV inh: 9%

How did CC(C)COC(=O)c1ccc2[nH]c(O)c(C=Nc3ccc(S(N)(=O)=O)cc3)c2c1 do in these assays?
LASV entry inh: 1µM*

How did O=C(CN1c2ccccc2Sc2ccccc21)N/N=C/c1ccc([N+](=O)[O-])cc1 do in these assays?
VACV mCherry inh: -25%; LASV entry inh: inconclusive; Marburg entry inh: 8.9µM*; VACV Venus inh: inconclusive; HCV inh: inconclusive

How did CCCCCCCCCC[n+]1ccc(/C=C/c2ccc(N(C)C)cc2)c2ccccc21 do in these assays?
VACV mCherry inh: inactive

How did O=C(CN(Cc1ccc(Br)cc1)S(=O)(=O)c1ccccc1)NCc1cccnc1 do in these assays?
VACV mCherry inh: -2%; LASV entry inh: 3%; Marburg entry inh: 16%; VACV Venus inh: -12%; HCV inh: -12%

What do the screens show for `O=C(/C=C/c1ccncc1)c1ccc2c(c1)OCCO2`?
VACV mCherry inh: -8%; LASV entry inh: inconclusive; Marburg entry inh: 14µM*; VACV Venus inh: -22%; HCV inh: -4%

Results for COc1ccc(C(=O)C2CCN(C(=S)NCCc3ccc(OC)c(OC)c3)CC2)cc1 ?
VACV mCherry inh: inactive; LASV entry inh: inconclusive; Marburg entry inh: inconclusive; VACV Venus inh: -27%; HCV inh: inconclusive

Results for C=C1C=C(C(F)F)n2ncc(C(=O)NCCc3ccc(Cl)cc3)c2N1 ?
VACV mCherry inh: 9%; VACV Venus inh: -8%

Results for C[C@@H]1O[C@@H](O[C@H]2C[C@@H](O)[C@]3(CO)[C@H]4[C@H](O)C[C@]5(C)[C@@H]([C@@H]6COC(=O)C6)CC[C@]5(O)[C@@H]4CC[C@]3(O)C2)[C@H](O)[C@H](O)[C@H]1O ?
Marburg entry inh: 0.32µM*

Results for COc1cccc(/C=N/Nc2nccnc2Cl)c1O ?
VACV mCherry inh: 1.3µM*; LASV entry inh: 2.1µM*; Marburg entry inh: 1.6µM*; VACV Venus inh: inconclusive; HCV inh: 2.5µM*

Results for Oc1ccc2c(ccc3[nH]cnc32)c1 ?
VACV mCherry inh: -10%; VACV Venus inh: -20%; HCV inh: -10%

What do the screens show for `COc1ccc2oc(=O)cc(CN3CCN(c4ccccc4OC)CC3)c2c1`?
VACV mCherry inh: -6%; LASV entry inh: 7%[46.1 µM]; Marburg entry inh: 14%[46.1 µM]; VACV Venus inh: -4%

What do the screens show for `CCN(CC)CCCOc1ccc(Cl)c(Cl)c1`?
VACV mCherry inh: -20%; LASV entry inh: -20%; Marburg entry inh: inconclusive; VACV Venus inh: -15%; HCV inh: inconclusive

How did CC(C)CC(=O)N1CCN(S(=O)(=O)c2ccc(C3CCCCC3)cc2)CC1 do in these assays?
HCV inh: 11µM*

Results for COc1ccc(C(C)=O)cc1CSc1nnc(-c2ccncc2)n1C ?
VACV mCherry inh: inactive; LASV entry inh: 17%[46.1 µM]; Marburg entry inh: 16%[46.1 µM]; VACV Venus inh: -16%; HCV inh: 12%

What do the screens show for `Cc1nn(-c2ccccc2)c(C)c1/C=N/Nc1nc2ccccc2[nH]1`?
VACV mCherry inh: inconclusive; LASV entry inh: inconclusive; Marburg entry inh: 13µM*; VACV Venus inh: -5%; HCV inh: inconclusive

What do the screens show for `Cn1c2ccccc2c2ccc3c(c21)C(=O)C=CC3=O`?
VACV mCherry inh: -11%; LASV entry inh: 10%; Marburg entry inh: 3%; VACV Venus inh: 13%; HCV inh: inconclusive

How did Oc1ccc(Cl)c2cccnc12 do in these assays?
VACV mCherry inh: inconclusive; LASV entry inh: -17%; Marburg entry inh: -17%; VACV Venus inh: -28%; HCV inh: inconclusive

What do the screens show for `O=C(NCc1ccco1)c1ccc2c(c1)N(Cc1ccccc1F)C(=O)c1ccccc1S2(=O)=O`?
VACV mCherry inh: -17%; LASV entry inh: -1%[46.1 µM]; Marburg entry inh: -27%[46.1 µM]; VACV Venus inh: -13%

How did CCOc1ccccc1NC(=O)Nc1cc2c(cc1N1CCCCC1)n(CC)c(=O)n2CC do in these assays?
VACV mCherry inh: -15%; LASV entry inh: inconclusive; VACV Venus inh: -21%

What do the screens show for `COc1ccc(-c2csc3ncnc(N4CCN(S(=O)(=O)c5ccc(C)cc5)CC4)c23)cc1`?
VACV mCherry inh: inconclusive; LASV entry inh: -18%; Marburg entry inh: inconclusive; VACV Venus inh: -15%; HCV inh: 11µM*

How did C=CCn1c(C(C)NC(=O)CCC)nc2ccccc21 (centres undefined) do in these assays?
VACV mCherry inh: 2%; LASV entry inh: 0%; Marburg entry inh: 5%; VACV Venus inh: 8%; HCV inh: 11µM*

Results for CCOC(=O)c1c(NC(=O)CN2CCN(C(=O)c3ccco3)CC2)sc(C)c1C ?
VACV mCherry inh: inconclusive; LASV entry inh: 11µM*; Marburg entry inh: inconclusive; VACV Venus inh: inconclusive

What do the screens show for `CN1CCc2c(n(C[C@H](O)CN3C(=O)c4ccccc4S3(=O)=O)c3ccccc23)C1=O`?
Marburg entry inh: -20%

Compound activity (PubChem)
